About 2,300 (0.79%) of roughly 290,000 compounds were called active. No stated cut-off is given here; in the data, active means inhibition above about 22%; inactive means the rest. For the sample, actives were picked, then their nearest neighbours and some compounds at random.

From PubChem BioAssay AID1825 (The Scripps Research Institute Molecular Screening Center, 2009) come the findings set out here.

The experiment can be described thus: cytotoxicity in IEC-6 intestinal epithelial cells, primary screen, cytotoxicity control for KLF5 inhibitor project, cell-based, luminescence (AID 1825).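 Further: 0% = plate median of test compound wells and 100% = cytotoxic reference compound wells.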 The following applies: IEC-6 cytotoxicity, luminescence viability; at 5 µM; active compounds read high.
The term inhibition denotes the relative decrease from the control value, in per cent. With `C=CCc1ccccc1OCC(=O)N/N=C/c1ccccc1OCC`, the inhibition was 1.4% (inactive).

With `COC(=O)c1c(NC(C)=O)sc(C(=O)Nc2ccccc2OC)c1C`, the inhibition was -1.2% (inactive).

Take `O=C(C1CCCO1)N1CCC(c2nc3ccccc3[nH]2)CC1` (stereo unspecified): the inhibition is -5.3% (inactive). In the case of `Cc1ccc(C)c(NC(=O)C2Cc3ccccc3CN2C(=O)OCc2ccccc2)c1` (stereo unspecified) it was -6.3% (inactive); in that of `CCOc1cc(C(=O)N2CCc3cc(OC)c(OC)cc3C2)ccc1OC(F)F`, 90% (active). In the case of `CC(C)(C)n1nnnc1C(c1ccccc1F)N1CCN(C(=O)c2ccco2)CC1` (stereo unspecified) it was -4.7% (inactive); in that of `CSc1ncc(Cl)c(C(=O)Nc2cc(C)ccc2C)n1`, 4.1% (inactive). The value for `Cc1cccc(NC(=O)c2ccc([N+](=O)[O-])o2)c1` was 66.2% (active); that for `Cc1ccc(C(=O)/C=C/c2c(C)nn(-c3ccccc3)c2Cl)cc1` was 7.3% (inactive).

For the compound `Cc1cccc(OCc2ccc(C(=O)Nc3ccc(F)cc3)cc2)c1`, the inhibition is 0.7% (inactive). In the case of `CCn1ccnc1CN(C)C(=O)c1cc(COc2ccc(-n3cncn3)cc2)on1` it was -7.1% (inactive). In the case of `CCOC(=O)CSC1=C(C#N)C(c2sccc2C)CC(=O)N1` (stereo unspecified) it was 81.1% (active); in that of `CC(C)[C@@H]1COC(c2cccc(C3=N[C@H](C(C)C)CO3)c2)=N1`, 2.1% (inactive); in that of `Cc1cc(C)n2nc(SCC(N)=O)nc2n1`, 4.6% (inactive). The value for `CN(C(=O)CN1C(=O)S/C(=C\c2ccccc2F)C1=O)C1CCS(=O)(=O)C1` (stereo unspecified) was -4.8% (inactive); that for `CCCCCCn1c(CN2CCCCC2)nc2c1c(=O)n(C)c(=O)n2C` was -2.7% (inactive). Take `Cc1[nH]n(-c2ccccc2)c(=O)c1/C=N/NC(=O)c1ccoc1C`: the inhibition was 1.8% (inactive). The value for `Cc1ccc(N/C=C/C(=O)c2ccccc2)cc1C` was 0.5% (inactive); that for `CCOc1ccc(S(=O)(=O)Nc2ccc(OC)nc2)cc1` was 6.1% (inactive); that for `O=C(NC(Nc1nc2ccc([N+](=O)[O-])cc2s1)(C(F)(F)F)C(F)(F)F)c1ccccc1` was 28% (active). In the case of `CN(C)c1ccc(/C=N\S(=O)(=O)c2ccccc2)cc1` it was -2.3% (inactive); in that of `CC(=O)NC1=NN(C(C)=O)C(C)(CCS(=O)(=O)c2ccc(Cl)c(Cl)c2)S1` (stereo unspecified), -1% (inactive); in that of `COc1ccccc1/C=N\Nc1cc(C)nc(-n2nc(C)cc2C)n1`, -10.1% (inactive). For `CN(C)CCCNC(=O)c1cc(C(=O)Cc2ccc(Cl)cc2)c[nH]1`, the inhibition is 2.2% (inactive). The value for `CCOC(=O)N1CCN(C(=O)c2cn(C)c3ccc(S(=O)(=O)N(CC)CC)cc3c2=O)CC1` was -5.4% (inactive). In the case of `COCCNc1cc(-c2ccccc2)nc2cc(-c3cccc(F)c3)nn12` it was 2.5% (inactive); in that of `CCCC1=Nc2cc(C(=O)NCc3ccco3)ccc2Sc2ccccc21`, 62.9% (active). In the case of `CCOn1c(SC(C)C)nc2ccccc2c1=O` it was -3.8% (inactive); in that of `O=C(c1cc(COc2ccc(F)c(F)c2)on1)N1CCOCC1`, 0.8% (inactive). Turning to `COc1ccccc1N1CC(C(=O)Nc2nnc(SCC(=O)NCC3CCCO3)s2)CC1=O` (stereo unspecified), the inhibition is 5.1% (inactive). In the case of `CCN1/C(=C/c2ccc3ccc(C)cc3[n+]2CC)Sc2ccccc21`, the inhibition was 33.6% (active). `S=c1[nH]c(-c2cccs2)cn1-c1ccccc1`: the inhibition is -0.4% (inactive). The value for `Cc1ccccc1N1CC(C(=O)Nc2nnc(SCCC3OCCO3)s2)CC1=O` (stereo unspecified) was -3.4% (inactive). The value for `COc1ccc(N2CCN(C(=O)[C@@H](NC(=O)c3cc(OC)cc(OC)c3)C(C)C)CC2)cc1` was -4.9% (inactive); that for `CCOc1ccc(NC(=O)CCC(=O)NNC(=O)NC2CCCCC2)cc1` was -7.2% (inactive); that for `CCCOc1ccc(C2=CSC3=NCCN23)cc1Cl` was -2.6% (inactive).

On to `CC1CCCN(S(=O)(=O)c2ccc(C(=O)Nc3nnc(-c4ccncc4)o3)cc2)C1` (stereo unspecified), for which the inhibition is -1% (inactive). Consider `COc1ccccc1N(CC(=O)N/N=C(\C)c1ccccc1O)S(=O)(=O)c1ccc(C)cc1`, for which the inhibition was 33.8% (active). The value for `Cc1nc2nc(C)c(NS(=O)(=O)c3ccc(C(C)(C)C)cc3)c(=O)n2[nH]1` was 1.1% (inactive). In the case of `NS(=O)(=O)c1cccnc1Nc1cccc(Cl)c1` it was -0.6% (inactive); in that of `Cn1c(=O)cc(OCC(=O)N2CCN(c3ccccc3F)CC2)c2ccccc21`, -5.1% (inactive).

`CCN(Cc1nc2ccccc2c(=O)[nH]1)Cc1cc(=O)oc2cc(C)c(C)cc12`: the inhibition was 2% (inactive). In the case of `COc1cc2c(cc1O)[C@H](Cc1ccc(Oc3cc(C[C@@H]4NCCc5cc(OC)c(O)cc54)ccc3O)cc1)NCC2` it was 1.5% (inactive). For the compound `Cc1[nH]c(C)c(S(=O)(=O)N2CCN(c3cccc(C(F)(F)F)c3)CC2)c1C(=O)N1CCCC1`, the inhibition was -1.3% (inactive).

On to `COc1cc(NS(=O)(=O)c2ccc3ccccc3c2)c2ncccc2c1`, for which the inhibition was 93.3% (active). In the case of `CC(C)c1cc(C(=O)N/N=C/c2ccoc2)c(O)c(C(C)C)c1` it was -1.3% (inactive).
